Experimental data published in PubChem BioAssay AID1220 (Sanford-Burnham Center for Chemical Genomics, 2008).
In all, about 190,000 compounds went through this assay and about 1,300 (0.68%) were called active. Cut-off read from the data, not from the text of the source: active = inhibition above about 50%; inactive = the rest. The entries come from a sample that favours actives as a whole.

Each compound was assayed against Mannose-6-phosphate isomerase (Homo sapiens) (UniProt P34949) (assay: MPI inhibition at elevated mannose 6-phosphate – biochemical, fluorescence intensity, high mannose 6-phosphate, primary screen (AID 1220)). Conditions: recombinant PMI enzyme, coupled fluorescence intensity; at 20 µM; hits give high values.
Sequence of Mannose-6-phosphate isomerase (Homo sapiens) (P34949 whole entry, looked up): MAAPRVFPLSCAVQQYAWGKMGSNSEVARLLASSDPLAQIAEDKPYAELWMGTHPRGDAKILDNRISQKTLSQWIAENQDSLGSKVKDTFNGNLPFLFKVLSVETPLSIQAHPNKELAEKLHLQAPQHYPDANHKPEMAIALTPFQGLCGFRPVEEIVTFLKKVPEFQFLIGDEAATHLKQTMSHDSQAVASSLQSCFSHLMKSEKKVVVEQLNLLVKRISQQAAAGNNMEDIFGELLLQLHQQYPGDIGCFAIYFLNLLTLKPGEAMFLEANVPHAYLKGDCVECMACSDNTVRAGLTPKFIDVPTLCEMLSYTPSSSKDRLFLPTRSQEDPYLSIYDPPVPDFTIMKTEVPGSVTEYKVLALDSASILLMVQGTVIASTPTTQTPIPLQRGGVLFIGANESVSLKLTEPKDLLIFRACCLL

inhibition, inactive:
COc1ccc(C2CC(c3ccc(OC)cc3)n3nc(NC(=O)c4ccco4)nc3N2)cc1 (stereo not given) 3.4%
COc1cccc2c1OCC(C(=O)OCc1cccnc1)=C2 3.9%
COCc1cc(C)nc(N/N=C/c2ccc(-c3ccc(C(=O)O)c(Cl)c3)o2)c1C#N -2.9%
COCc1cc(C)nc(N/N=C/c2ccc(-c3cc(C(=O)O)ccc3Cl)o2)c1C#N -8.6%
O=C1CCc2cc(S(=O)(=O)NC(C(=O)N3CCN(c4ccccn4)CC3)c3ccccc3)ccc2N1 (stereo not given) -3.8%
CNCC/C=C1/c2ccccc2CSc2ccccc21 14.2%
CCOc1ccc(NC(=O)NCC2CCN(c3ccc(OC)cc3)C2)cc1 (stereo not given) 22.5%
CCNC(=O)Nc1ccc(OC)cc1OC -3.8%
COc1ccc(N2CCC(CNC(=O)Nc3ccc(Cl)cc3)C2)cc1 (stereo not given) 46.2%
COc1ccc(NC(=O)NCc2ccncc2)c(OC)c1 3.6%
CCSc1nnc(NC(=O)C(C)(C)C)s1 2%
CCO[C@@H]1OC(C(=O)NCc2ccccc2)=C[C@H](C2CC2)[C@H]1CCCO -7.4%
Cc1nc(N)[nH]c(=O)c1CCC(=O)OCC(C)C -23.1%
Nc1ccc2nc(-c3ccccc3)sc2c1 26.8%
Nc1c([N+](=O)[O-])c(=O)sc2ccccc12 -0.6%
Cc1c(C(=O)NCCc2ccc(S(N)(=O)=O)cc2)cccc1[N+](=O)[O-] -0.5%
CCCN1C/C(=C/c2cccc([N+](=O)[O-])c2)C(=O)/C(=C/c2cccc([N+](=O)[O-])c2)C1 -2.8%
COc1ccc(N2CSC3=C(C#N)C(c4cccc(OC)c4OC)CC(=O)N3C2)cc1 (stereo not given) -24.3%
N#CC1=C2SCN(Cc3ccco3)CN2C(=O)CC1c1ccccc1F (stereo not given) 15%
Cc1ccc(/C=C/C(=O)O)cc1S(=O)(=O)NCCCC(=O)O 0.6%
O=C(CCN1C(=O)C2C3C=CC(C3)C2C1=O)N1CCN(c2ccc([N+](=O)[O-])cc2)CC1 (stereo not given) 21.6%
CCC(=O)Nc1nc2nc(-c3ccccc3)cc(-c3ccccc3)n2n1 0.3%
Cc1ccc(O)c(NC(=S)NC(=O)/C=C/c2ccco2)c1 -3.9%
Cc1cc(=O)oc2cc(OCc3ccc(C(=O)N4CCN(c5ccccc5)CC4)cc3)ccc12 10.2%
CCC(C)NC(=O)CNC(=S)N(Cc1ccccc1F)C1CCCCC1 (stereo not given) 6.1%
COc1ccc(NC(=O)CSc2nnc(-c3cccnc3)n2Cc2ccco2)c(OC)c1 8%
c1ccc(OCCN2CCN(Cc3nc(-c4ccc5c(c4)OCO5)no3)CC2)cc1 -4.3%
O=C(CC1Nc2cccc3cccc(c23)NC1=O)Nc1ccccc1 (stereo not given) 39%
CC(=O)Nc1ccc(NC(=O)CC2Nc3cccc4cccc(c34)NC2=O)cc1 (stereo not given) -5.1%
Brc1ccc(/C=N/c2nc3ccccc3n2CCN2CCOCC2)cc1 9.4%
C#CCn1c(=NC(=O)c2ccc(S(=O)(=O)N3CCCc4ccccc43)cc2)sc2cc(S(N)(=O)=O)ccc21 20.9%
C=CCn1c(=NC(=O)c2ccc(S(=O)(=O)N3CCc4ccccc4C3)cc2)sc2cc(S(N)(=O)=O)ccc21 1.8%
N/C(=N\OC(=O)Oc1ccccc1)c1cccc([N+](=O)[O-])c1 -8.6%
CCOC(=O)c1cc(NC(=O)Nc2ccccc2OC)c(C)nc1C 6%
CCCCCn1c(N)c(-c2nc3ccccc3o2)c2c([N+](=O)[O-])nn(C)c(=O)c21 -0.9%
Cc1noc2ncnc(Oc3ccccc3Cl)c12 0%
COc1cccc(CN(C)C(=S)Nc2cccc(C)c2)c1 0.1%
O=C(CN1CCOCC1)N/N=C/c1cc2ccccc2nc1Cl 15.9%
Cc1ccc(NCC(=O)N/N=C\c2ccc([N+](=O)[O-])o2)cc1 -1.6%
O=C(COc1cccc(Cl)c1)N/N=C\c1cc2ccccc2nc1Cl -3.2%
Cc1ccccc1OCC(=O)N/N=C/c1cc2ccccc2nc1Cl 9.1%
O=C(CN1CCCCC1)N/N=C/c1cc2ccccc2nc1Cl -10.7%
Cc1ccc(NCC(=O)N/N=C\c2cccc(O)c2)cc1 18.7%
CC1=Nc2ncnn2C(c2ccccc2)/C1=N\O (stereo not given) -9.4%
COc1ccc(NC(=O)COC(=O)[C@@H]2CCCN2S(=O)(=O)c2ccccc2F)c(OC)c1 -1.3%
O=C(c1cnc2n(c1=O)CCS2)N(c1ccccc1)C1CCCCC1 -10.4%
CC1Cc2ccccc2N1C(=O)CSc1nnc(-c2ccccc2)c(-c2ccccc2)n1 (stereo not given) 37.9%
CCOC(=O)C1=C(C)N(C)C(=O)NC1c1c(C)nn(-c2ccc(C)cc2)c1Cl (stereo not given) -4%
Fc1ccc(CN2CCCCCCC2)cc1 -6.8%
O=C1C2C3C=CC(C3)C2C(=O)N1c1ccccc1OS(=O)(=O)c1ccccc1 (stereo not given) -5%
COC(=O)Cc1csc(Nc2ccc(F)c(Cl)c2)n1 -0.3%
O=c1c2ccccc2nc2ccc(N3CCOCC3)nn12 0.2%
CCOC(=O)C(NC(=O)Nc1ccccc1)(OCC)C(F)(F)F (stereo not given) 5.2%
COc1ccccc1CNC(=O)COc1ccc([N+](=O)[O-])cc1 2.1%
O=C(NCc1ccccn1)c1cccs1 4.7%
CCCCCn1c(CN2CC(C)OC(C)C2)nc2c1c(=O)n(C)c(=O)n2C (stereo not given) 8.9%
Cc1ccc(-c2cc(C(=O)O)n(-c3ccc(S(N)(=O)=O)cc3)n2)cc1 -17.2%
COc1ccc(/C=N/Nc2nonc2N)cc1OC -6.6%
COc1ccc(C(=O)/C=C(\C)Nc2ccc3c(c2)OCO3)cc1 33.7%
CC1(C)CC(=O)C2=C(C1)N(c1ccc(F)cc1)C(N)=C(C#N)C2c1cccs1 (stereo not given) 28.6%
COc1cc(N=c2ssnc2Cl)cc(OC)c1 27.3%
O=C(CN1C(=O)c2ccccc2C1=O)N1CCOCC1 7.3%
CCN(CC)C(=O)N1c2ccccc2CC(N(CC)CC)c2ccccc21 (stereo not given) -19.4%
O=c1[nH]c2ccccc2n2c(-c3ccncc3)nnc12 0.5%
COc1cc(C2C(C#N)=C(N)OC3=C2C(=O)CC(C)(C)C3)c([N+](=O)[O-])cc1OC (stereo not given) 49.6%
COCc1c(C#N)c(NCCc2ccc(F)cc2)nc(C)c1[N+](=O)[O-] 9.3%
CCOC(=O)/C(=C/c1c(C)n(C)c2ccc([N+](=O)[O-])cc12)C(C)=O 2.1%
COc1cc(CNCCO)cc(Br)c1OCc1ccccc1 1.8%
Cc1ccc(CNC(=O)CCc2nc3ccccc3c(=O)[nH]2)cc1 2.2%
Cc1cc(O)c(C=Nc2ccc(Cl)cn2)c(=O)o1 -60.9%
O=C(c1ccc(Cl)nc1)N1CCc2ccccc2C1 5.7%
O=[N+]([O-])c1ccc2c(c1)ncn2-c1ccccc1 -7.7%
CC1(C)OC(C)(C)/C(=C/Nc2ccccc2)C1=O 0.4%
Cc1ccc(Sc2cnc(N)nc2C)cc1 3.4%
CC(=O)Nc1nc(C(=O)O)cs1 6.8%
COc1cc(/C=N/N2CCOCC2)ccc1OCc1ccccc1 -7.2%
Cc1ccc(C(=O)Nc2ccc(C(=O)N3CCCCC3C)cc2)cc1 (stereo not given) 1%

inhibition, active:
COCc1cc(C)nc(N/N=C/c2ccc(-c3ccc(Cl)cc3[N+](=O)[O-])o2)c1C#N 55.9%
COc1ccc(N2CCC(CNC(=O)Nc3ccc(OC)cc3OC)C2)cc1 (stereo not given) 55.7%
COc1ccc(N2CCC(CNC(=O)Nc3ccc(C)c(C)c3)C2)cc1 (stereo not given) 52.6%
Nc1ccc2c(c1)sc1ccccc12 55.2%
N#CC1=C2SCN(Cc3ccco3)CN2C(=O)CC1c1cccc2ccccc12 (stereo not given) 68.8%
COc1ccc2ccccc2c1C1CC(=O)N2CN(Cc3ccco3)CSC2=C1C#N (stereo not given) 62.9%
O=C(CC1Nc2cccc3cccc(c23)NC1=O)Nc1ccc(F)cc1 (stereo not given) 54%
C=CCn1c(=NC(=O)c2ccc(S(=O)(=O)N3CCCc4ccccc43)cc2)sc2cc(S(N)(=O)=O)ccc21 59.2%
Cc1ccc(NCC(=O)N/N=C/c2cc(O)ccc2[N+](=O)[O-])cc1 57.6%
O=C(CNc1ccc2ccccc2c1)N/N=C/c1cc2ccccc2nc1Cl 67.5%
Cc1ccc(NCC(=O)N/N=C/c2cc3ccccc3nc2Cl)cc1 57.6%
N#CC1=C(N)Oc2c(ccc3ccccc23)C1c1ccsc1 (stereo not given) 53.2%
O=C(c1cccc2cccc(O)c12)N1CCCCC1 63.7%
CC1(C)Cc2c(ccc3ccccc23)C2=C(C(=O)N3CCCC3)C(=O)C(=O)N21 56%
CCN(CC)CCCNC1=C(Cl)C(=O)c2ccccc2C1=O 58.1%
C=CCNC(=S)Nc1cccc2[nH]ncc12 52.5%
Oc1ccc(CN2CCN(c3ccccc3)CC2)c2cccnc12 50.5%
Oc1ccc2ccccc2c1Br 52.5%
